# Measurements as given in PubChem BioAssay (EPA / NIEHS).
# Activity calls are given as the source filed them. Rule for the calls: active = hit-call score of the fitted dose curve at least 0.9, where 1 is the maximum; inactive = score below 0.9.
# Assay: CCTE_Shafer_MEA_acute_per_network_burst_spike_number_mean: CCTE's Neural Acute Assay for Average Number of Spikes in a Network Burst, Shafer Lab (AID 2284019)
# Method: CCTE_Shafer_MEA_acute assay is conducted using Axion Biosystems 48 well microelectrode array (MEA) plates and Maestro recording system. Each well of the MEA plate contains a grid of 16 microelectrodes embedded in the culture surface. Electrically active cells, such as neurons, can be cultured over the electrodes, and electrical activity in these cells can be recorded extracellularly. The spontaneous firing of neurons is captured from each electrode on a microsecond timescale providing both temporally and spatially precise data. […] The CCTE_Shafer_MEA_acute assay uses primary cultures of rat cortical neurons. As these cultures mature over time, neural networks develop functional activity and form cohesive networks in which electrical activity can be highly coordinated. Baseline 40-minute recordings are made on days post-plating 13 or 15, followed by a secondary 40-minute recording after chemical exposure.CCTE_Shafer_MEA_acute_per_network_burst_spike_number_mean is a component of the CCTE_Shafer_MEA_acute assay. It measures the average number of spikes (action potential firings) in a network burst (temporally-clustered group of spikes across multiple electrodes) as the total number of spikes in a network burst divided by the number of network bursts during a recording in a microelectrode array (MEA) using Axion Biosystems Maestro 768 channel amplifier with the AxIS adaptive spike detector. The recordings before and after chemical treatment are used to calculate a percent change in the mean number of spikes in a network burst in each well.Data from the assay component CCTE_Shafer_MEA_acute_per_network_burst_spike_number_mean was analyzed into 1 assay endpoint. This assay endpoint, CCTE_Shafer_MEA_acute_per_network_burst_spike_number_mean, was analyzed in the negative analysis fitting direction relative to DMSO as the negative control and baseline of activity. Using a type of functional reporter, gain or loss-of-signal activity can be used to understand electrical activity.
# Spontaneous activity in the cortical cultures was recorded using an Axion Biosystems Maestro 768 channel amplifier and Axion Integrated Studios (AxIS) v1.8 (or later) software. The amplifier recorded from all channels simultaneously (gain = 1200 x; sampling rate = 12.5 kHz/channel): raw signals were filtered with a Butterworth band-pass filter (300-5000 Hz), which filters out slower local field potentials leaving only fast potentials, i.e., "spikes", arising from extracellular currents associated with action potentials (Pine 2006; Wheeler and Nam 2011). On-line spike detection of filtered signals was conducted with the AxIS adaptive spike detector, using a threshold of 8x the root mean squared (rms) noise on each channel. Any electrodes with rms noise levels greater than 5 uV were grounded (e.g., no data were recorded). Once grounded, an electrode was grounded for the duration of the experiment. All recordings were conducted at 37 C. Wells were deemed usable if on the day of the exposure >/= 10 electrodes were active (defined as >/= 5 spikes/min). On DIV 13 or 15, a minimum of three wells from one cortical culture preparation were treated with each compound (0.03-40 uM). Prior to recording baseline activity, each mwMEA plate was placed in the Maestro at 37 C and allowed to sit for 20 min while firing rates stabilized. Baseline activity (40 min) was recorded before the addition of each compound. An additional 40 min of spontaneous activity was recorded in the presence of each compound. Changes in network parameters relative to baseline were assessed following compound treatment.
Structure (SMILES),outcome,AC50
N[C@@H](CCC(=O)O)C(=O)O,inactive,–
CC(=O)c1ccc(C)cc1,inactive,–
CCn1cc(C(=O)O)c(=O)c2ccc(C)nc21,inactive,–
CCCO[Si](OCCC)(OCCC)OCCC,inactive,–
CC(C)CCCC(C)(C)O,inactive,–
CCCCN(CCO)CCO,–,15 µM (active)
CC/C(=C(\c1ccccc1)c1ccc(OCCN(C)C)cc1)c1ccccc1,inactive,–
CC(C)(CO)CO,inactive,–
CCCCOCCOCCO,inactive,–
O=C(c1ccc(OCCN2CCCCC2)cc1)c1c(-c2ccc(O)cc2)sc2cc(O)ccc12,–,4.05 µM (active)
c1ccc(OCCOc2ccccc2)cc1,inactive,–
